In PubChem BioAssay AID540259 (Broad Institute, 2011):
Potency and affinity values are given separately. Values without a mark were called inactive.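 Rule for the calls: active = cell killing, meaning signal decrease, with fitted half-maximal dose at or below ten times the top valid tested dose; inconclusive = poor fit, or flat curve with 30 to 70% signal loss; inactive = the rest.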

assay: HeLa cell cytotoxicity, dose response, cytotoxicity control for MITF activator project, CellTiter-Glo luminescence, cherry-pick samples (AID 540259); conditions: HeLa viability, CellTiter-Glo ATP luminescence, 24 h; series mostly up to 35 µM; activity change, negative = cytotoxicity: at the top concentration;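 note: 0% = DMSO neutral control and -100% = mitoxantrone positive control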

SMILES | activity change, negative = cytotoxicity
COc1cc(SC)ccc1C(=O)NCC1CCCCC1 | -6.12%
Cc1cccc(NC(=O)c2sc3nc(N)c(C#N)cc3c2N)c1 | -3.44%
COc1ccc(C(=O)Nc2cc3c4c(c2)CC(=O)N4CCC3)c(OC)c1 | 11.5%
COc1ccccc1Nc1nc(C)cs1 | 25.3%
Cc1ccc2cc(/C=N/Nc3ccc(C(=O)O)cc3)c(Cl)nc2c1 | 1.67%
CCn1cnc2cc(NCc3ccccc3Cl)ccc21 | -1.68%
NC(=O)c1ccc(-c2noc(-c3cccc(Cl)c3)n2)cc1 | 14.2%
[O-]/[N+](=C\C=C\c1ccccc1)c1ccccc1 | -0.305%
O=C(NC1CCCCCC1)c1cc2c(=O)n3ccccc3nc2s1 | -0.59%
CCC(=O)Nc1sc(C(=O)Nc2ccccc2F)c(C)c1C(=O)OC | 1.28%
CC(C)(C)N1C(=O)c2ccc(C(=O)Nc3nccs3)cc2C1=O | 12.9%
N#Cc1c(-c2ccc(Cl)cc2)ccn2nc(C3CCCCC3)nc12 | -3.42%
CC(C)C(=O)Nc1cccc(-c2cnc3ccccc3n2)c1 | -9.42%
CCCc1cc(C(=O)Nc2ccc(C(=O)OC)cc2)cs1 | -6.83%
COc1ccc(-c2ccc(C(=O)C3CC3)cc2)cc1 | 3.45%
C/C(=N\O)c1ccc(N2C(=O)C3CC=C(Cl)CC3C2=O)cc1 (stereo unspecified) | 12.3% [at 11 µM]
CCCc1ccc(C(=O)NNc2ccccc2F)cc1 | 5%
Nc1nc(COc2ccc3ccccc3c2)cs1 | 4.74%

SMILES | activity change, negative = cytotoxicity
Oc1oc(-c2ccccc2)nc1C=NCc1ccccc1 | 4.32%
Fc1ccccc1Nc1nc2ccccc2o1 | -19.8%
C=CCn1cnc2c(nnn2-c2ccc(C)c(C)c2)c1=O | -8.47%
c1cnc2nc(-c3ccc4c(c3)OCO4)cn2c1 | -4.65%
COc1ccc(/C=N/Nc2nccnc2Cl)c(OC)c1 | 8.52%
CCN(CC)c1ccc(-c2nc3cnccc3n2C)cc1 | -9.89%
Cc1cccc(C(=O)Nc2ccn(C)n2)c1 | 14.6%
CCc1cccc(NC(=O)c2sc3nc4n(c(=O)c3c2C)CCC4)c1 | -1.51%
O=C(NOCc1ccccc1)OCc1ccccc1 | 10.8%
CCC(C)c1ccc(NC(=O)Nc2cccnc2)cc1 (stereo unspecified) | 25%
CC(C)(C)C(=O)N1CCN(c2nc3ccccc3s2)CC1 | -0.769%
COc1ccccc1C(=O)NCC(=O)Nc1ccc2c(c1)CCC2 | 13.6%
O=C(NCc1ccc2c(c1)OCO2)Nc1cccc(Cl)c1 | -5.92%
CN1CCN(/N=C/c2ccc(Br)cc2)CC1 | 1.36%
CC(=O)c1cccc(NC(=O)c2cc3nc(C)cc(C)n3n2)c1 | -6.5%
COc1ccc(Oc2ncnc3sccc23)cc1 | 2.48%
COc1ccc2ccccc2c1/C=N/Nc1cccc(C(=O)O)c1 | 4.52%
Clc1ccc(-c2cc(CSc3ccccc3)on2)cc1 | -6.17%
